Measurements: PubChem BioAssay (NCI)
The panel holds about 83,000 compounds, 20% with a hit somewhere; the sample as a whole holds those more often.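 Step 1: grow cells in 96-well plates. Step 2: add test compound at a single concentration. Step 3: incubate 48 h. Step 4: record percent growth.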 Values without a mark were called inactive. Active and inactive are the calls of the source. How the source made its calls: active means growth percent below 10; inactive means the rest.

Legend:
Experiment in all cases: NCI-60 one-dose screen, 48 h (100 = growth as untreated, 0 = no growth, -100 = all killed)
Settings in all cases: 10 µM unless noted
DU-145 prostate = system: DU-145 prostate
K-562 leukemia = system: K-562 leukemia
MDA-MB-231 breast = system: MDA-MB-231 breast
RXF 393 renal = system: RXF 393 renal
SF-268 CNS = system: SF-268 CNS
SF-539 CNS = system: SF-539 CNS
UACC-257 melanoma = system: UACC-257 melanoma
M14 melanoma = system: M14 melanoma
MALME-3M melanoma = system: MALME-3M melanoma
SF-295 CNS = system: SF-295 CNS

Structure (SMILES) | growth (DU-145 prostate) | growth (K-562 leukemia) | growth (MDA-MB-231 breast) | growth (RXF 393 renal) | growth (SF-268 CNS) | growth (SF-539 CNS) | growth (UACC-257 melanoma) | growth (M14 melanoma) | growth (MALME-3M melanoma) | growth (SF-295 CNS)
CCc1cnc(=S)n(-c2ccccc2)c1 | 104% | 117% | 107% | 129% | 100% | 101% | 120% | 106% | – | –
CC(=O)Oc1cccc(S(=O)(=O)n2cc(C(=O)C(=O)Nc3ccncc3)c3ccccc32)c1 | 104% | – | 66.1% | 90.8% | 103% | 86.7% | 93.9% | 102% | 90.4% | 58.5%
NC(=S)N/N=C1\CCCC(C(F)(F)F)C1 (centres undefined) | – | 46.3% | 102% | 123% | – | 101% | 73.2% | 95.6% | 104% | 100%
Cc1cccc(/C=N/Nc2cc(C)c3cccc(C)c3n2)n1 | 101% | 69.8% | 90.4% | 98.2% | 101% | 88% | 80% | 98.4% | – | –
Cc1c(C(N)=O)sc2c1c(=O)n(Cc1ccccc1)c1nnc(Nc3ccccc3)n21 | 89.3% | – | 105% | 113% | 101% | 100% | 92.3% | 101% | 110% | 104%
Cc1ccc(NS(=O)(=O)c2cc(C)ccc2C)cc1 | 57.9% | – | 57.4% | 47.6% | 53.7% | 45.4% | 73% | 8.87% (active) | 54.1% | 30.7%
COc1ccc(-c2ccc(C)n2-c2ccc(-c3nc4cc(Cl)ccc4s3)cc2)cc1 | 112% | – | 85.8% | 114% | 111% | 109% | 107% | 107% | 102% | 96.6%
C=COC(=O)CCCCCCCCC | 114% | – | 102% | 106% | 101% | 113% | 107% | 108% | 104% | 115%
CN(C)c1nc2c(N)ncnc2n1C1OC(CO)C(O)C1O (centres undefined) | 118% | – | 116% | 113% | 105% | 101% | 105% | 102% | 88% | 111%
CCCCN(CCCC)c1ccc(C(=N)c2ccc(N(CCCC)CCCC)cc2)cc1 | -98.6% (active) | – | -90.3% (active) | -94.8% (active) | -95.9% (active) | -91.3% (active) | -81.1% (active) | -90.3% (active) | -64.5% (active) | -83.5% (active)
CN(C)CC(C(=O)c1ccccc1)c1ccccc1 (centres undefined) | 14.7% | – | 80% | 54.8% | 5.71% (active) | 33.7% | 32.7% | -1.12% (active) | 57.7% | 93.1%
Cc1ccc2nc(Cl)cc(=O)n2c1 | 124% | – | 111% | 117% | 114% | – | 112% | 104% | 135% | 113%
COc1cc(Nc2ncccc2C(=O)NCc2cn(Cc3cccc(Oc4ccccc4)c3)nn2)cc(OC)c1 | 68.9% | – | 26.3% | 64.2% | 47.2% | 38.5% | 74% | 31.2% | 56.1% | 28.3%
C=C1C(=O)O[C@H]2[C@H]1CC/C(COC(=O)NCc1ccccc1OC)=C\CC[C@@]1(C)O[C@@H]21 | 20.1% | – | 46.2% | 10% | 53.1% | 28.7% | – | 33% | 68.8% | –
O=C(CSc1nc2ccccc2[nH]1)Nc1ccc(-c2nc3ccccc3s2)c(Cl)c1 | – | 20.4% | -36.8% (active) | 21.8% | – | -88.6% (active) | 16% | -58.1% (active) | 2.26% (active) | 3.63% (active)
O=C1c2c(Cl)c(Cl)c(Cl)c(Cl)c2C(=O)C2(Cl)CC=CCC12Cl (centres undefined) | -74.2% (active) | – | 18.2% | -78.3% (active) | -96.2% (active) | 48.1% | -34.4% (active) | -12% (active) | -3.27% (active) | 106%
N#Cc1ccc(N2Cc3ccccc3OC3=C2C(=O)c2c(O)ccc(O)c2C3=O)cc1 | -91.8% (active) | – | -8.93% (active) | -50.5% (active) | 7.68% (active) | -17.5% (active) | – | -41.9% (active) | -56.4% (active) | –

Structure (SMILES) | growth (DU-145 prostate) | growth (K-562 leukemia) | growth (MDA-MB-231 breast) | growth (RXF 393 renal) | growth (SF-268 CNS) | growth (SF-539 CNS) | growth (UACC-257 melanoma) | growth (M14 melanoma) | growth (MALME-3M melanoma) | growth (SF-295 CNS)
O=C(O)/C=C/C(=O)c1ccc(Cl)cc1 | 109% | – | 122% | 125% | 96.6% | 107% | 93.2% | 101% | 110% | 123%
O=[N+]([O-])c1ccc(/C=C/C2(CCl)OCCO2)cc1 | 114% | 65.7% | 114% | 104% | 115% | 104% | 93.6% | 95.2% | – | –
Clc1ccc(-c2nc3ccccc3s2)cc1Cl | 112% | – | 68% | 109% | 99.2% | 104% | 114% | 104% | 114% | 108%
Cc1ccc2ccccc2c1C[n+]1ccccc1 | 117% | – | 77.8% | 105% | 106% | 105% | 113% | 111% | 108% | 101%
CN1C=CN(Cc2ccc(-c3ccccn3)nc2)[CH-]1.CN1C=CN(Cc2ccc(-c3ccccn3)nc2)[CH-]1.[Au+3] | – | 21.9% | 28.1% | 19.5% | 44.1% | 17.4% | 2.13% (active) | 35.6% | 21.5% | 17.3%
CCCCCCCC/C=C/CCCCCCCC1=NC(C)(C)CN1C(C)(C)CO | – | -58.6% (active) | 17.5% | 13.1% | 53.6% | 77.1% | -28.5% (active) | -84.7% (active) | -12.9% (active) | 86.9%
Cn1c(=O)c2[nH]c(C3CC=CCC3)nc2n(C)c1=O (centres undefined) | 101% | – | 94.6% | 115% | 96% | – | 116% | 111% | 107% | 89.5%
O=S(=O)(c1ccc(OCCO)cc1)c1ccc(OCCO)cc1 | – | 101% | 112% | 119% | 122% | 110% | 85.7% | 102% | 98.6% | 118%
C=C(C)[C@@H]1C[C@@H]2Cc3cc(F)ccc3N1O2 | 114% | – | 99.8% | 108% | 101% | 95.6% | 99.1% | 95.5% | 83% | 106%
O=C(O)Cc1cccc(=O)c(O)c1C(=O)O | 117% | – | 110% | 112% | 107% | 110% | 103% | 102% | 92.5% | 117%
O=C1CCCCC1(c1ccccc1)c1ccccc1 | – | – | 101% | 93.8% | 98.2% | 94% | 106% | 99% | – | 97%
N#Cc1c(Nc2ccccc2)nc2n(c1=O)-c1ccccc1Sc1ccccc1-2 | 90% | 57.6% | 63.7% | 82.2% | 85.3% | 84.4% | 105% | 95.1% | – | 84%
O=C(NCc1cn(Cc2cccc(Oc3ccccc3)c2)nn1)c1cccnc1Nc1ccc(F)cc1 | 63.6% | – | 42.2% | 65.9% | 67.7% | 62.6% | 76.8% | – | 67.5% | 50.7%
O=C(CSC1CCc2ccccc21)N/N=C/c1ccccc1O (centres undefined) | 52.8% | – | 45.2% | 75.1% | 39.5% | 54.7% | – | 47.4% | 53.3% | –
CCN(CC)c1ccc(C(=N)c2ccc(N(CC)CC)cc2)cc1 | – | -4.1% (active) | -63.3% (active) | -31.5% (active) | – | -68.7% (active) | -39.6% (active) | – | -32.6% (active) | -54.7% (active)
C=C[C@@H]1C[C@H](O)Cc2ccccc2N1 | 115% | – | 101% | 120% | 107% | 101% | 104% | 108% | 113% | 109%
